# Measured values: ChEMBL document CHEMBL1961873, “Compounds: GSK PKIS; Assays: Nanosyn kinase panel” (2012)
# Key:
# [1] = target: T1, Serine/threonine-protein kinase Nek9 (Homo sapiens) (UniProt Q8TD19); conditions: at 1 µM;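 also: each value is a mean percent inhibition of NEK9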
# T1 sequence (whole entry): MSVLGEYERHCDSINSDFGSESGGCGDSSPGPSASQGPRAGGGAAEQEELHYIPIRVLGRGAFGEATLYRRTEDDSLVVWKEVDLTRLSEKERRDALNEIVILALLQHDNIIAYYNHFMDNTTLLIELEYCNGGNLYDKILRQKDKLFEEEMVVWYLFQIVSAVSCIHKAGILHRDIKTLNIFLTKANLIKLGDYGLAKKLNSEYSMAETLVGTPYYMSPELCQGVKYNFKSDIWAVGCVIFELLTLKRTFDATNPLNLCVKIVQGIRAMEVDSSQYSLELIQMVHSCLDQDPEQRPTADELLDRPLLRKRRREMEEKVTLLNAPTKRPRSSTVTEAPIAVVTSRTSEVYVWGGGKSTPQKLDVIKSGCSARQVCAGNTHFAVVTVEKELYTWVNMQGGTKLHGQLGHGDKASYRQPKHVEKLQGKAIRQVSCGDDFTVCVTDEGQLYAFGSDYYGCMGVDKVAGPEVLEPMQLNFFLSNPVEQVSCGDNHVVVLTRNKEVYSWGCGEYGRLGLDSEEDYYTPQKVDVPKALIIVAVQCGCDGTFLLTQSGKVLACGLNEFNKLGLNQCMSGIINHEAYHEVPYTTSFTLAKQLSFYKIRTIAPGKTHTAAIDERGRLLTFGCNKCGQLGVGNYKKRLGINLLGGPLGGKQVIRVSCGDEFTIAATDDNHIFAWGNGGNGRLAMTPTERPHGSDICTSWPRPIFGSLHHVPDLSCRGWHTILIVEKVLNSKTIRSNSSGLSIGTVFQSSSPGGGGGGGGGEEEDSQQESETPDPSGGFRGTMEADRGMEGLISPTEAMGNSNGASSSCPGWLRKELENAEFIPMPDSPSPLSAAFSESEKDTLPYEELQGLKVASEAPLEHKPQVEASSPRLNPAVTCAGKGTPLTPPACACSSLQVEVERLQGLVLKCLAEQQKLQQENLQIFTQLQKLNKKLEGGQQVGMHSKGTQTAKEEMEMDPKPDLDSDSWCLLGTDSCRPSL
# [2] = target: Serine/threonine-protein kinase PLK1 (Homo sapiens) (UniProt P53350); conditions: at 0.1 µM
# [3] = target: Serine/threonine-protein kinase PLK1 (Homo sapiens) (UniProt P53350); conditions: at 1 µM
# [4] = target: T2, Dual specificity protein kinase TTK (Homo sapiens) (UniProt P33981); conditions: at 0.1 µM
# T2 sequence (whole entry): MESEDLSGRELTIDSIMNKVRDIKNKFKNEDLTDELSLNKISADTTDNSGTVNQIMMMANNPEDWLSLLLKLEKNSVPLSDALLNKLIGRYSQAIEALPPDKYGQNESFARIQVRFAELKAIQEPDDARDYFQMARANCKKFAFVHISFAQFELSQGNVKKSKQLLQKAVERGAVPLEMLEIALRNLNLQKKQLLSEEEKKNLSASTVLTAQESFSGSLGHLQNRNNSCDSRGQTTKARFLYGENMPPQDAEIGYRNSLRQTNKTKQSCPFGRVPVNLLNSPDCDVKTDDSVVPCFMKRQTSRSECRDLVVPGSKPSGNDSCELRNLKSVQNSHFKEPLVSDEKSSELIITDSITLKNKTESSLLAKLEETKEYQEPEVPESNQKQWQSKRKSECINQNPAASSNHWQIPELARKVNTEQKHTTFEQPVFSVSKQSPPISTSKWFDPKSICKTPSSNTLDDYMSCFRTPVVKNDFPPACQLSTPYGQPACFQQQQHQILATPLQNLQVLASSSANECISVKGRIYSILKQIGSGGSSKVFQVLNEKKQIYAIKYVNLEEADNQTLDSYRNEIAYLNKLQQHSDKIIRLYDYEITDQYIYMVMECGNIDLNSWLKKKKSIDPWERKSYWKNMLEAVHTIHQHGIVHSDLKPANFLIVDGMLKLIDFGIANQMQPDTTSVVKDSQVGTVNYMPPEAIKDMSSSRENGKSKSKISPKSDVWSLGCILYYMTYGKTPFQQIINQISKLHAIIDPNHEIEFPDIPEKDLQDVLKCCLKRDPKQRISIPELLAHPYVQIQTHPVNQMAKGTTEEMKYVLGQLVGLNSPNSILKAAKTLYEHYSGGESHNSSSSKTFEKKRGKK
# [5] = system: T3, Receptor-type tyrosine-protein kinase FLT3 (Homo sapiens), P36888 [D835Y]; conditions: at 1 µM
# T3 sequence (whole entry): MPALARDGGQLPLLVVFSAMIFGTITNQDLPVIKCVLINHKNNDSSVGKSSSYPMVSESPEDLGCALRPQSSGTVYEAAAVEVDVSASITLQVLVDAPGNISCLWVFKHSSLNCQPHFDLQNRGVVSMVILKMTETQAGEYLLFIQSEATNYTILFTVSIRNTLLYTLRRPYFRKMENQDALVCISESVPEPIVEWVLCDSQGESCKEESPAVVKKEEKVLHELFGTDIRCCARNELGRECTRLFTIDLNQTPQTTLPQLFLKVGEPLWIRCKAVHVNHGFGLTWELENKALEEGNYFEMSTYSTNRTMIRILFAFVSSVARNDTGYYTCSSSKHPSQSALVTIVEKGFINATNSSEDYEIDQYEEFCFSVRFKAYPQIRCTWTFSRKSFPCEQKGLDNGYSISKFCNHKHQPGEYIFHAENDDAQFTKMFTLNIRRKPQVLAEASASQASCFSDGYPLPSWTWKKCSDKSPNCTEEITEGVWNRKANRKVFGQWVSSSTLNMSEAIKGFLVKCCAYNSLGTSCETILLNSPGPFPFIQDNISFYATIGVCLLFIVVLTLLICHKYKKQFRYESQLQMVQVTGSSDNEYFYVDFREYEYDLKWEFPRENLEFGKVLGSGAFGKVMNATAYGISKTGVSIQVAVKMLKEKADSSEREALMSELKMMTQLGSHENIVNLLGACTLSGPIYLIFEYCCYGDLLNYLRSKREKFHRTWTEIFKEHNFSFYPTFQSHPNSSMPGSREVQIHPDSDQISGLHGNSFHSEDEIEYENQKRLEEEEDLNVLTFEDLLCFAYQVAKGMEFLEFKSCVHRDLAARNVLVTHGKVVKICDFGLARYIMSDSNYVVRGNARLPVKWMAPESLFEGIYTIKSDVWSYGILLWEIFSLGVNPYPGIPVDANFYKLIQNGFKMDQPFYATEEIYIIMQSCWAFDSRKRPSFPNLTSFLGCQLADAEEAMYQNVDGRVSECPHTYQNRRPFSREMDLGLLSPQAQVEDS
# [6] = target: Vascular endothelial growth factor receptor 3 (Homo sapiens) (UniProt P35916); conditions: at 0.1 µM
# [7] = target: Vascular endothelial growth factor receptor 3 (Homo sapiens) (UniProt P35916); conditions: at 1 µM
# [8] = target: Macrophage colony-stimulating factor 1 receptor (Homo sapiens) (UniProt P07333); conditions: at 0.1 µM
# [9] = target: Macrophage colony-stimulating factor 1 receptor (Homo sapiens) (UniProt P07333); conditions: at 1 µM
# [10] = target: Tyrosine-protein kinase Fyn (Homo sapiens) (UniProt P06241); conditions: at 0.1 µM
# Tyrosine-protein kinase Fyn (Homo sapiens), sequence (P06241 2-537 limits assumed): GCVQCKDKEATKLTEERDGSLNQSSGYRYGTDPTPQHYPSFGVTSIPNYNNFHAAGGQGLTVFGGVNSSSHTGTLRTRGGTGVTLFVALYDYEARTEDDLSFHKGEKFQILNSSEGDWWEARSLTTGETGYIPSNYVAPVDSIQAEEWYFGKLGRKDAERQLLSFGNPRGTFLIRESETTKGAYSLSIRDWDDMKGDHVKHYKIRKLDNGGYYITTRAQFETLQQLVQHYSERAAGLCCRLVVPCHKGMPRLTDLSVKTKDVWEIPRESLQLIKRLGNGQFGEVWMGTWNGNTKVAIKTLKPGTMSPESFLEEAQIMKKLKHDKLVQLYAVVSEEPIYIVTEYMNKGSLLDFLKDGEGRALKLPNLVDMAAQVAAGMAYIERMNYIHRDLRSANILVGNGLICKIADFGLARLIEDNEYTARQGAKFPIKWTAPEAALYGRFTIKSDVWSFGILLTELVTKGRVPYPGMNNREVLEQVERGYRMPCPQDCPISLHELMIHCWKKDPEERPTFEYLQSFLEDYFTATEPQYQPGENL
# Macrophage colony-stimulating factor 1 receptor (Homo sapiens), sequence (P07333 whole entry): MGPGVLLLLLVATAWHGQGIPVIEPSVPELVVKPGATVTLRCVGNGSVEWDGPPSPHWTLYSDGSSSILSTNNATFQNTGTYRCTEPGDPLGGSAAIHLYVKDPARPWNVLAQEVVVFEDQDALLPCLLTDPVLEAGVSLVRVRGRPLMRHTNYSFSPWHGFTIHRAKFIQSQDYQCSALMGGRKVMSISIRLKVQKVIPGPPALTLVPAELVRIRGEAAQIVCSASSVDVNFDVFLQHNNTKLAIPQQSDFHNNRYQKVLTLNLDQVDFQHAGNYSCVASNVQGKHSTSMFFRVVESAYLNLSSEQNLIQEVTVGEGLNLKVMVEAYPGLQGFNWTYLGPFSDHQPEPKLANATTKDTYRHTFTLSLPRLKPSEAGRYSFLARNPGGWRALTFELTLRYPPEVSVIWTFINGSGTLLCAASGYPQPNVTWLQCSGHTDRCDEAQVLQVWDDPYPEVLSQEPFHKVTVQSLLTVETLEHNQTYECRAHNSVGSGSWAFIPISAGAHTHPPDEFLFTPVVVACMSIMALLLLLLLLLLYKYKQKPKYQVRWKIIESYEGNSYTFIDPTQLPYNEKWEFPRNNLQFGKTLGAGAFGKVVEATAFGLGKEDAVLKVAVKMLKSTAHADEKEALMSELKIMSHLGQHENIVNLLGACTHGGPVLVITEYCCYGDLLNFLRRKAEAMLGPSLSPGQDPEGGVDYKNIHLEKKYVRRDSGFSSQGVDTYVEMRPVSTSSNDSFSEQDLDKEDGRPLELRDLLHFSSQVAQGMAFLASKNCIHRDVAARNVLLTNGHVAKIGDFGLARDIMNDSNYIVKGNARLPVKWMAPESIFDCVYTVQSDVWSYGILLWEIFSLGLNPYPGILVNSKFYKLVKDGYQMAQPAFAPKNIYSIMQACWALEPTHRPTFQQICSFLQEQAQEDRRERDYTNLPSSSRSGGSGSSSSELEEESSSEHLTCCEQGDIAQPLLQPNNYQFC
# Vascular endothelial growth factor receptor 3 (Homo sapiens), sequence (P35916 whole entry): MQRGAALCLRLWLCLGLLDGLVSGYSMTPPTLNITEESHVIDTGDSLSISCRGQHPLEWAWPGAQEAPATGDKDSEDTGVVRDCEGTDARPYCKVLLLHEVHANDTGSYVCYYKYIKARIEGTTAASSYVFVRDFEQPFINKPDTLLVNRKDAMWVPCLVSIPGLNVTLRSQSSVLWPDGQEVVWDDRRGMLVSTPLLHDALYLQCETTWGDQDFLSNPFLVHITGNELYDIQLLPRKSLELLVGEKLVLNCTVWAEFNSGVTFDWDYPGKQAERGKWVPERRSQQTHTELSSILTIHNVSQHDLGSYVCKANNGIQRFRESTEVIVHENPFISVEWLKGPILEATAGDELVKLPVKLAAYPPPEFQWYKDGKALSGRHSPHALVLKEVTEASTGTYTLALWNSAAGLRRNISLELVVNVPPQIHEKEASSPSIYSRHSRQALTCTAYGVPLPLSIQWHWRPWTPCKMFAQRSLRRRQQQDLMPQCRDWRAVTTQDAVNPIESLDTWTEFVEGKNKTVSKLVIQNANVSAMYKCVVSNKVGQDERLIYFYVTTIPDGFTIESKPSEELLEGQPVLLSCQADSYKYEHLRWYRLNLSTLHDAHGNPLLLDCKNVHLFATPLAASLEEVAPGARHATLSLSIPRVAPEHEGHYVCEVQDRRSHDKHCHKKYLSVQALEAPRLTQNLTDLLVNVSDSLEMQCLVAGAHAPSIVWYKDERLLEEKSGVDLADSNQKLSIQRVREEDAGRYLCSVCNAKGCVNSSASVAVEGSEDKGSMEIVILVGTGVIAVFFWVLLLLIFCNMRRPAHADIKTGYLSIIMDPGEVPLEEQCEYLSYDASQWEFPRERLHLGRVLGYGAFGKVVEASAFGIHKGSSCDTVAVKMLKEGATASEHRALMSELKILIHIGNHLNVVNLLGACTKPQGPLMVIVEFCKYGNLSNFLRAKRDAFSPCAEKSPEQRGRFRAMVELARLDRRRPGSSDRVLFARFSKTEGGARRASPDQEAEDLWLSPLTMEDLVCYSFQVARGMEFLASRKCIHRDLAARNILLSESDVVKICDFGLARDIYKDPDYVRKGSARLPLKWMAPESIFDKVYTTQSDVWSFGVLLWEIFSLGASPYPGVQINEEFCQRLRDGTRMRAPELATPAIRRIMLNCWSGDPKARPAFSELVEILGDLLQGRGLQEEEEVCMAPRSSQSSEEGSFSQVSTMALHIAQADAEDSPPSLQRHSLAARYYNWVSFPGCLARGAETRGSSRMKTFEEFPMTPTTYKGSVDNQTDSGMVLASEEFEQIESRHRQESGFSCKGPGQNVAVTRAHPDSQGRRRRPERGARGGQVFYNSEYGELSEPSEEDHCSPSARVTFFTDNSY
# Serine/threonine-protein kinase PLK1 (Homo sapiens), sequence (P53350 whole entry): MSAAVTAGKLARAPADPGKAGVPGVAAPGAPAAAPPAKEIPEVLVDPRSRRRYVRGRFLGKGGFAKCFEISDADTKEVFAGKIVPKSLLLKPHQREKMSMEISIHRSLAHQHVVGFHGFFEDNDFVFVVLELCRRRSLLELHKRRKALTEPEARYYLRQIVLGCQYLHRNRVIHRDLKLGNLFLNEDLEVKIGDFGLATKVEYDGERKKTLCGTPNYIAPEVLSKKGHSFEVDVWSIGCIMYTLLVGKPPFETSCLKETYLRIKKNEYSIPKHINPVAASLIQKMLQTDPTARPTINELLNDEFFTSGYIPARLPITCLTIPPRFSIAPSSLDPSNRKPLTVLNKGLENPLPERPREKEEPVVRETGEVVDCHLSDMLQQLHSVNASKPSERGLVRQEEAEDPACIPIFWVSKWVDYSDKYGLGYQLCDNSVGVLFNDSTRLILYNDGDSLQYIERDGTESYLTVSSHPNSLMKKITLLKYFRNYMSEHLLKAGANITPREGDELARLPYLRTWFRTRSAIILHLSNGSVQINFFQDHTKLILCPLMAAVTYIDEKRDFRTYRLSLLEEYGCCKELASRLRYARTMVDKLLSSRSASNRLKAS
SMILES,inhibition [1] [%],inhibition [2] [%],inhibition [3] [%],inhibition [4] [%],inhibition [5] [%],inhibition [6] [%],inhibition [7] [%],inhibition [8] [%],inhibition [9] [%],inhibition [10] [%]
NC(=O)c1cccc(Nc2nccc(Nc3cccc(F)c3)n2)c1,11,2.05,6.07,2.31,21.2,1.81,30.6,22.1,62.5,7.98
Nc1ccc(C#Cc2cncnc2Nc2ccc(OCc3cccc(F)c3)c(Cl)c2)cc1,6.07,0.94,-0.53,4.2,-6.67,1.01,1.86,0.06,3.9,1.67
C[C@@H](Oc1cc(-n2cnc3ccc(OCC4CCN(C)CC4)cc32)sc1C(N)=O)c1ccccc1C(F)(F)F,102,91.6,94.3,1.25,20.9,1.45,18.6,-4.84,8.46,2.33
COC(=O)c1cncc(/C=C/c2c(C)cc(O)cc2C)c1,3.89,1.89,1.85,6.05,1.33,4.3,2.63,6.96,37.7,3.73
Cc1cc(Cl)cc2c1NC(=O)C2=NNc1ccc(S(N)(=O)=O)cc1,10.9,6.15,2.07,4.88,-4.47,1.38,1.06,-2.64,8.32,0.94
CN(C)C(=O)O[C@@H]1CN[C@@H](C#Cc2cc3ncnc(Nc4ccc(OCc5cccc(F)c5)c(Cl)c4)c3s2)C1,5.37,4.55,3.19,1.31,-2.2,-0.2,0.49,-1.87,2.32,1.01
Cc1cc(O)cc(C)c1/C=C/c1cncc(C(=O)N(C)C)c1,4.45,5.15,3.62,1.2,5.04,4.71,3.92,1.52,5.32,3.23
CCS(=O)(=O)c1ccc(OC)c(Nc2nccc(N(C)c3ccc4c(C)n[nH]c4c3)n2)c1,6.15,4.22,8.94,10.8,-5.27,94.8,104,5.72,32.2,39
CN(c1ccc(NC(=O)Nc2ccc(OC(F)(F)F)cc2)cc1)c1ccnc(Nc2cccc(S(N)(=O)=O)c2)n1,17.1,2.14,-0.02,4.18,43.2,37.5,90.1,42.6,86.1,8.93
Cc1ccc(NC(=O)CC2CC2)cc1-c1ccc(C(=O)NCC2CC2)cc1,7.42,3.49,1.97,5.15,0.64,0.87,-0.77,2.08,-0.55,1.7
c1ccc(Cc2nc3ccc(Nc4ncnc5ccccc45)cc3[nH]2)cc1,1.93,2.22,1.76,5.97,5.06,0.79,2.3,4.66,5.24,1.56
Nc1nccc(C#Cc2cncnc2Nc2ccc(OCc3cccc(F)c3)c(Cl)c2)n1,1.53,3.36,3.68,5.31,7.19,3.89,0.33,2.3,5.18,-0.31
Cc1nc(-c2ccccc2)n2nc(NCCCN3CCOCC3)ncc12,8.77,3.18,3.22,6.18,1.89,2.75,2.24,1.73,10.9,1.73
Nc1nccc(-c2c(-c3ccc(F)cc3)nn3cc(C(F)(F)F)ccc23)n1,0.92,2.53,0.4,1.73,-4.89,0.03,-1.18,-4.62,7.32,0.43
Cc1ccc(Nc2ccnc(Nc3cccc(C(N)=O)c3)n2)cc1O,10.2,3.22,6.17,5.91,86.1,64,95,12.7,49.9,77.2
CS(=O)(=O)Nc1cccc(-c2ccc3c(NC(=O)C4CC4)n[nH]c3c2)c1,3.4,0.09,2.1,2.91,-5.02,3.41,1.96,-0.21,1.8,2.53
